Source: PubChem BioAssay (NCI)
The panel holds about 79,000 compounds, 15% with a hit somewhere; the sample as a whole holds those more often. Rule as the data show it: active = growth inhibition above about 70%; inactive = the rest.

Legend:
[1] = NCI Yeast Anticancer Drug Screen. Data for the rad50 strain (AID 155);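 also: 0% = growth of vehicle-only cultures of the same strain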; details: S. cerevisiae rad50 strain growth inhibition; at 50.0 µM; stronger effect = higher value
Method in brief: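 Compounds were tested on a yeast strain with an engineered DNA damage repair alteration; the reported value is growth inhibition normalised to vehicle treatment.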

[2] = NCI Yeast Anticancer Drug Screen. Data for the mec2-1 strain (AID 157); details: S. cerevisiae mec2-1 strain, at 50.0 µM, stronger effect = higher value
Method in brief: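 Readout is yeast growth inhibition, normalised to vehicle-treated controls, in the mec2-1 strain exposed to compound.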

[3] = NCI Yeast Anticancer Drug Screen. Data for the sgs1 mgt1 strain (AID 161);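 also: 0% = growth of cultures given vehicle only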; details: S. cerevisiae sgs1 mgt1 strain, at 50.0 µM, stronger effect = higher value
Method in brief: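 This yeast growth screen uses a strain with defined DNA-repair lesions; compound-treated growth is compared with vehicle-treated growth.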

[4] = NCI Yeast Anticancer Drug Screen. Data for the cln2 rad14 strain (AID 165);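 also: 0% = growth equal to vehicle treated cultures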; details: S. cerevisiae cln2 rad14 strain, at 50.0 µM, stronger effect = higher value
Method in brief: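 Relative to vehicle controls, growth inhibition of compound-treated cln2 rad14 yeast was recorded.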

[5] = NCI Yeast Anticancer Drug Screen. Data for the bub3 strain (AID 167); details: S. cerevisiae bub3 mutant strain, at 50.0 µM, stronger effect = higher value
Method in brief: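 Growth of a checkpoint-deficient yeast mutant is measured after compound exposure. Values represent inhibition relative to vehicle.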

[6] = NCI Yeast Anticancer Drug Screen. Data for the mlh1 rad18 strain (AID 175); details: S. cerevisiae mlh1 rad18 strain growth inhibition; at 50.0 µM; stronger effect = higher value
Method in brief: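 Test agents were incubated with a yeast strain of defined genotype (DNA damage repair defect). Inhibition of growth was derived by comparison with vehicle-exposed cultures.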

Measured: growth inhibition

CCOP(=O)(OCC)/C(C#N)=C/c1cccc(OC)c1
inactive: [1] 57.5% | [2] 46.7% | [3] 45.6% | [4] 16.9% | [5] 30.8% | [6] 63%

C[C@H](CCC1SC1(C)C)C1CCC2(C)C3=C(CC[C@]12C)[C@@]1(C)CC[C@H](O)C(C)(C)C1CC3 (stereo partly specified)
inactive: [1] 9.85% | [2] -11.2% | [3] -11.2% | [4] -48.8% | [5] -5.2% | [6] 1.9%

O=C(CC(=O)C(F)(F)F)c1ccco1.[Fe]
inactive: [1] 32.6% | [2] 21.3% | [3] 0.5% | [4] 6.9% | [5] 6.55% | [6] 14.7%

NC(N)=N/N=C/c1ccc(Cl)c(Cl)c1
inactive: [1] 8.45% | [2] -3.15% | [3] -8.2% | [4] -9.25% | [5] -3.6% | [6] 21.4%

CC(=O)C(=[N+]=[N-])C(=O)N(C)CCC#N
inactive: [1] -7.3% | [2] 6.25% | [3] 11.2% | [4] 13.7% | [5] 7.25% | [6] 20.9%

CCOC(=O)N(NC(=O)c1ccc(N(CCCl)CCCl)cc1)C(C)=O
inactive: [1] 6.2% | [2] 8.95% | [3] 3.15% | [4] -15.5% | [5] 5.65% | [6] 30.9%

ClCCCN1CCN(CCCl)CC1
inactive: [1] -11.6% | [2] -10.1% | [3] -1.75% | [4] 3.2% | [5] -13.8% | [6] -21.5%

CCOC(CCCN1CCC2(CC1)C(=O)N(C)CN2c1ccccc1)(OCC)c1ccc(F)cc1
inactive: [1] 8.45% | [2] 20.8% | [3] 16.4% | [4] 2.3% | [5] 30.2% | [6] 25.2%

[C-]#[O+].[C-]#[O+].[C-]#[O+].[C-]#[O+].[Mo].c1ccc([As](CC[As](c2ccccc2)c2ccccc2)c2ccccc2)cc1
inactive: [1] 3.4% | [2] -0.4% | [3] -5.8% | [4] -5.7% | [5] 1.15% | [6] 6.6%

O=C(NC(CCS(=O)(=O)NCc1ccc(S(=O)(=O)F)cc1)C(=O)OCc1ccccc1)OCc1ccccc1 (stereo unspecified)
inactive: [1] 26.8% | [2] 5.7% | [3] 16.6% | [4] 15.4% | [5] 0.2% | [6] 29.9%

CCN=C=NCCCN(C)C
inactive: [1] -18.8% | [2] -8.8% | [3] -23.1% | [4] 0.25% | [5] -41.2% | [6] -6.35%

Nc1ccc2c(c1)Oc1ccc(N)cc1O2
inactive: [1] -22.8% | [2] 1.2% | [3] 0.7% | [4] 15.1% | [5] -6.2% | [6] 5.15%

C[N+]1=C(c2cccnc2/C=N/O)OCC1(C)C
inactive: [1] 1.3% | [2] -19.4% | [3] -13.7% | [4] -5.1% | [5] -24.4% | [6] -33.1%

CO[C@H](C)[C@](O)(C(=O)OCC1=CCN2CC[C@@H](O)[C@H]12)C(C)C
inactive: [1] -11.4% | [2] -37.6% | [3] -8.8% | [4] 1.25% | [5] -23.8% | [6] -13.6%

CCOP(=O)(OCC)C(N)Cc1c[nH]c2ccccc12 (stereo unspecified)
inactive: [1] 13.9% | [2] -5.85% | [3] -16.8% | [4] 16.4% | [5] 11.6% | [6] 4.9%

Cc1cc(-n2c(/C=C/c3ccc(Cl)cc3)nc3cc(Cl)ccc3c2=O)on1
inactive: [1] -27.2% | [2] -34.3% | [3] -12.8% | [4] -0.1% | [5] -9.75% | [6] -10.8%

CCOC(=N)N1[C@H](C)[C@@H]1C
inactive: [1] 43.1% | [2] -42.2% | [3] -42.1% | [4] -19% | [5] -43.1% | [6] -6.95%

CN1CCCC1c1ccc[n+](C)c1 (stereo unspecified)
inactive: [1] -2.95% | [2] 1.85% | [3] 5.6% | [4] -8.65% | [5] 2.1% | [6] 3.35%

[O-][n+]1c2ccccc2nc2ccccc21
inactive: [1] 62.1% | [2] 34% | [3] 26.9% | [4] -9.55% | [5] 41.2% | [6] 55.7%

CC(C)C(O)(C(=O)OCC1=CCN2CCC(O)C12)C(C)O (stereo unspecified)
inactive: [1] 2.55% | [2] 0.1% | [3] 25.1% | [4] 9.55% | [5] 12.6% | [6] 8.5%

O=[N+]([O-])c1ccc(-n2nc3ccc4c(no[n+]4[O-])c3n2)cc1
inactive: [1] -21.6% | [2] 23.5% | [3] 20.1% | [4] 16.6% | [5] -15.6% | [6] -25.6%
